Test results as given in PubChem BioAssay (Tox21).
Where “and” joins values, the source holds several entries; their conditions need not be identical. Identical values can stand only once. Inconclusive results are not listed. More than one record can exist for a structure, and the calls need not agree. Calls of active or inactive are those of the source. Unless noted, calls come from the whole dose curve.

Columns and labels:
[1] = Nuclear factor erythroid 2-related factor 2/antioxidant responsive element (Nrf2/ARE) small molecule agonists: qHTS cell viability counter screen in human keratinocytes (AID 1919968; active = well fitted curve in the direction sought with a large enough effect in the repeat runs; an effect the other way counts as inactive or inconclusive; note: nearly all actives have a fitted effect of over 55% in size; note: potency is the fitted concentration of half-maximal effect)
In short: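 Cells of the KeratinoSens line were plated at 1,500 per well and left for 5 h before compound transfer from DMSO stocks. After a 23 h incubation (37 C, 5% CO2), CellTiter-Fluor was added. Signal was taken as fluorescence intensity 1 h later.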

[2] = Nuclear factor erythroid 2-related factor 2/antioxidant responsive element (Nrf2/ARE) small molecule agonists: luciferase reporter gene qHTS assay in human keratinocytes (AID 1919969); note: nearly all actives have a fitted effect of over 35% in size; note: potency is the fitted concentration of half-maximal effect
[3] = molecular target: Gonadotropin-releasing hormone receptor (Homo sapiens) (UniProt P30968); test: Human gonadotropin-releasing hormone receptor (GnRHR) small molecule agonists, calcium flux assay in GnRHR-HEK293 cells (AID 1920063); note: nearly all actives have a fitted effect of over 35% in size
In short: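 Compounds dissolved in DMSO are pin-transferred onto dye-loaded GnRHR-HEK293 cells, which were seeded 18 h before at 37 C/5% CO2. Calcium signal is read as fluorescence intensity at 1 s intervals for 3 min.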

[4] = molecular target: KiSS-1 receptor (Homo sapiens) (UniProt Q969F8); test: Human kisspeptin (KISS1R) small molecule agonists, calcium flux assay in KISS1R-HEK293 cells (AID 1920064; active = well fitted curve in the direction sought with a large enough effect in the repeat runs; an effect the other way counts as inactive or inconclusive)
In short: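 Cell line: HEK293, stable human KISS1R. Dye loading 1 h at 37 C after 18 h culture. Read: kinetic fluorescence, 480/540 nm, 3 min at 1 s intervals.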

[5] = G protein-coupled receptor (GPCR) small molecule agonists, calcium flux assay: HEK293 wild type cell line counter screen (AID 1920065)
In short: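 Tox21 10K compounds, 15 concentrations each in triplicate, pin-transferred in DMSO onto dye-loaded cells; kinetic read at 480/540 nm for 3 min, 1 s intervals.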

[6] = p53 small molecule agonists, cell-based qHTS assay with rat liver microsomes (AID 1963578)
In short: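 Fluorescence from a beta-lactamase reporter under a p53 response element was measured after cells had been incubated 16 h at 37 C with test compound and rat liver microsomes plus NADPH (0.5 mg/mL final each).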

[7] = p53 small molecule agonists, cell-based qHTS assay with human liver microsomes: qHTS cell viability counter screen (AID 1963579); note: nearly all actives have a fitted effect of over 45% in size
In short: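 Seed p53RE-bla cells at 4,000 per well; incubate 5 h at 37 C; add compound, human liver microsomes and NADPH; incubate 16 h at 37 C; add CellTiter-Glo; after 30 min at room temperature, read luminescence.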

[8] = p53 small molecule agonists, cell-based qHTS assay with rat liver microsomes: qHTS cell viability counter screen (AID 1963580); note: nearly all actives have a fitted effect of over 45% in size
In short: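 After the beta-lactamase ratio was read, CellTiter-Glo was added to the same wells and luminescence measured at 30 min; cells had been treated 16 h at 37 C with compounds, rat liver microsomes and NADPH (0.5 mg/mL final each).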

[9] = p53 small molecule agonists, cell-based qHTS assay (AID 1963582; active = well fitted activation curve with a large enough effect in the signal ratio in the repeat runs, not every such curve was filed as active; the % refers to the signal ratio; note: potency is the fitted concentration of half-maximal effect)
In short: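 16 h compound exposure (37 C) of p53 response element–bla cells, preceded by 5 h recovery at 37 C/5% CO2; read-out via LiveBLAzer B/G FRET substrate, 2 h RT, fluorescence intensity.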

[10] = cAMP Responsive Elements (CRE) small molecule agonists, cell-based qHTS assay (AID 1963590)
In short: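 HEK 293T cells stably bearing CRE-bla were plated at 2,000 cells per well and rested 18 h. Compounds, positive controls or DMSO were added for 3 h at 37 C. LiveBLAzer B/G substrate was then loaded for 2 h at room temperature.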

[11] = cAMP Responsive Elements (CRE) small molecule antagonists, cell-based qHTS assay (AID 1963591; active = well fitted inhibition curve with a large enough effect in the signal ratio in the repeat runs, not every such curve was filed as active; the % refers to the signal ratio)
In short: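 First, CRE-bla HEK293T cells settled 18 h at 37 C. Next, compound and 0.25 uM final NKH477 were applied for 3 h. Last, LiveBLAzer B/G substrate was loaded for 2 h at room temperature.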

[12] = molecular target: Beta-2 adrenergic receptor (Homo sapiens) (UniProt P07550); test: Adrenergic beta2 receptor (ADRB2) small molecule antagonists, cell-based qHTS assay (AID 1963592); note: series mostly up to about 92 µM; nearly all actives have a fitted effect of over 50% in size
In short: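 Assay format: CHO-ADRB2 cells, 18-20hr seeding at 37C/5% CO2, then compound plus 1nM isoproterenol agonist mix for 0.5hr RT. Homogeneous time-resolved fluorescence cAMP detection after 1hr, expressed as 665/615 nm ratio.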

[13] = molecular target: Beta-2 adrenergic receptor (Homo sapiens) (UniProt P07550); test: Adrenergic beta2 receptor (ADRB2) small molecule agonists, cell-based qHTS assay (AID 1963593);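 note: CHO cells stably overexpressing human ADRB2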
In short: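 CHO cells stably over-expressing ADRB2 were plated overnight at 37C, then dosed with compounds plus a stimulation mix containing 100uM IBMX and 25uM Ro-20-1724 for 0.5hr at room temperature. cAMP was measured by HTRF competition, 1hr.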

[14] = molecular target: D(2) dopamine receptor (Homo sapiens) (UniProt P14416); test: Dopamine D2 receptor (DRD2) small molecule agonists, cell-based qHTS assay (AID 1963594); note: nearly all actives have a fitted effect of over 35% in size
In short: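 HEK293 cells stably expressing human DRD2, pre-treated with PDE inhibitor Ro20-1724 (0.1 mM final) and compound 10 min at room temperature, then stimulated with NKH477 (200nM […]) for 30 min. cAMP read by HTRF (665/620 nm).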

[15] = molecular target: D(2) dopamine receptor (Homo sapiens) (UniProt P14416); test: Dopamine D2 receptor (DRD2) small molecule antagonists, cell-based qHTS assay (AID 1963595; active = well fitted inhibition curve with a large enough effect in the signal ratio in the repeat runs, with a control signal flat; the % refers to the signal ratio)
In short: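 Stable D2 receptor HEK293 line, 24 h after seeding. Compound preincubated 10 min, then quinpirole (12 nM) with forskolin analogue NKH477 (200 nM), 30 min, room temperature. Detection by time-resolved FRET of cAMP.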

[16] = p53 small molecule agonists, cell-based qHTS assay: qHTS cell viability counter screen (AID 1963581); note: nearly all actives have a fitted effect of over 45% in size; note: potency is the fitted concentration of half-maximal effect
In short: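 ATP content measured by luminescence in HCT-116 p53RE-bla cells treated 16 h at 37 C, same wells as the reporter screen.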

[17] = molecular target: 5-hydroxytryptamine receptor 2A (Homo sapiens) (UniProt P28223); test: 5-hydroxytryptamine receptor 2A (HTR2A) small molecule antagonists, cell-based qHTS assay (AID 1963586); note: nearly all actives have a fitted effect of over 45% in size
In short: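 CHO cells stably expressing human HTR2A were plated for 18 h at 37 C, then loaded with calcium dye for 1 h. Compounds were preincubated 5 min at room temperature before DOI (4 nM solution) was added. Kinetic fluorescence was read for 3 min.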

[18] = molecular target: 5-hydroxytryptamine receptor 2A (Homo sapiens) (UniProt P28223); test: 5-hydroxytryptamine receptor 2A (HTR2A) small molecule agonists, cell-based qHTS assay (AID 1963587); note: nearly all actives have a fitted effect of over 30% in size
In short: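 CHO cells stably expressing human HTR2A, plated 18 h, loaded with calcium dye 1 h at 37 C. Agonist mode: compounds added and intracellular calcium fluorescence recorded kinetically for 2 min at 1 sec intervals.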

[19] = molecular target: Muscarinic acetylcholine receptor M1 (Homo sapiens) (UniProt P11229); test: Cholinergic receptor muscarinic 1 (CHRM1) small molecule agonists, cell-based qHTS assay (AID 1963589); note: nearly all actives have a fitted effect of over 35% in size; note: potency is the fitted concentration of half-maximal effect
In short: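 Homogeneous fluorescence calcium flux, agonist mode. Human M1-expressing CHO cells; compound dosed at 15 concentrations, three independent runs; signal sampled every 1 sec.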

[20] = molecular target: Muscarinic acetylcholine receptor M1 (Homo sapiens) (UniProt P11229); test: Cholinergic receptor muscarinic 1 (CHRM1) small molecule antagonists, cell-based qHTS assay (AID 1963588); note: nearly all actives have a fitted effect of over 40% in size; note: potency is the fitted concentration of half-maximal effect
In short: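 Compounds were tested at 15 concentrations in three independent runs. Dye-loaded CHRM1-CHO cells were exposed 5 min at room temperature before stimulation by acetylcholine added at 50nM. Intracellular calcium was read kinetically on FDSS for 3 min.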

Measured: Potency

Sequence of Beta-2 adrenergic receptor (Homo sapiens) (P07550 whole entry, looked up): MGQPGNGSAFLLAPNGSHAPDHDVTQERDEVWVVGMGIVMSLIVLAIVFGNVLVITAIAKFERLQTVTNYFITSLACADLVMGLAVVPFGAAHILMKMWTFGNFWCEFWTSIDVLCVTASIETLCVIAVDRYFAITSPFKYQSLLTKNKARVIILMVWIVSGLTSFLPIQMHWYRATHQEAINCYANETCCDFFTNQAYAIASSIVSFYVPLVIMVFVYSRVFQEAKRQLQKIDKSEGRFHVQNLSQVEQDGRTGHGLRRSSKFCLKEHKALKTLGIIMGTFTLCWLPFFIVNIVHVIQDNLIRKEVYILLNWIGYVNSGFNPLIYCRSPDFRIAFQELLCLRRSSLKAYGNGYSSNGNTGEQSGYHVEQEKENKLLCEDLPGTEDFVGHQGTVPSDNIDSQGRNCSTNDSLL
Sequence of KiSS-1 receptor (Homo sapiens) (Q969F8 whole entry, looked up): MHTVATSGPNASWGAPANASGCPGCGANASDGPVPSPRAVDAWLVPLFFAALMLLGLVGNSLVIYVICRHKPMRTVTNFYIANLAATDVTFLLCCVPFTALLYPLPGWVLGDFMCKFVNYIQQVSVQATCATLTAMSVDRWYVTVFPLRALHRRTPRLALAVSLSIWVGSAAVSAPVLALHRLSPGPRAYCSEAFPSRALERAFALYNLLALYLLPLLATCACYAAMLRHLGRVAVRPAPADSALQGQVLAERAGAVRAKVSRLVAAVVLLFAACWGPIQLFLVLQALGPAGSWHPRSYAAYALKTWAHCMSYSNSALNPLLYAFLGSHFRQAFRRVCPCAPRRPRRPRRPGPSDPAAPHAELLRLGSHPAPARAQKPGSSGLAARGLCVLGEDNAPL
Sequence of Muscarinic acetylcholine receptor M1 (Homo sapiens) (P11229 whole entry, looked up): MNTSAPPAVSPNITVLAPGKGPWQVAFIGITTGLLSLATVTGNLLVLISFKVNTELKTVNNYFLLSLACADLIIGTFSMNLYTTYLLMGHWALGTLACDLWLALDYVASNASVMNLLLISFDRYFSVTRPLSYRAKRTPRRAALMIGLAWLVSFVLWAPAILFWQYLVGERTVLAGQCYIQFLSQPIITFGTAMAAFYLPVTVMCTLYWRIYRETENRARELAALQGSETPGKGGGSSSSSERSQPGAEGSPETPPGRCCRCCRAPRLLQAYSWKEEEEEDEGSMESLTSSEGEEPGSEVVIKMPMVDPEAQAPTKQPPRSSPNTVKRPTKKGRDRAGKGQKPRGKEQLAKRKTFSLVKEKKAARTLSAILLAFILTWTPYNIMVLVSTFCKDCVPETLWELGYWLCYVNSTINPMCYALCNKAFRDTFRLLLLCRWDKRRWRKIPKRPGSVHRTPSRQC
Sequence of Gonadotropin-releasing hormone receptor (Homo sapiens) (P30968 whole entry, looked up): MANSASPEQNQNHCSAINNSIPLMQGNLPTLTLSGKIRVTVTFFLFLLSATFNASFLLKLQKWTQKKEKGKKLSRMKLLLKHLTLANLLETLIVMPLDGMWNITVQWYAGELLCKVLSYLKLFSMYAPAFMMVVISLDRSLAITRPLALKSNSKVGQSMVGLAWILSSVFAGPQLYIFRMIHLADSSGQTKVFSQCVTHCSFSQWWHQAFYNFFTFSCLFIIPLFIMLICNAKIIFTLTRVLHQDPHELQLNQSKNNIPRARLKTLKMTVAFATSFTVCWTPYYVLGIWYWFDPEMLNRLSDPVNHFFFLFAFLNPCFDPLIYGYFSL
Sequence of D(2) dopamine receptor (Homo sapiens) (P14416 whole entry, looked up): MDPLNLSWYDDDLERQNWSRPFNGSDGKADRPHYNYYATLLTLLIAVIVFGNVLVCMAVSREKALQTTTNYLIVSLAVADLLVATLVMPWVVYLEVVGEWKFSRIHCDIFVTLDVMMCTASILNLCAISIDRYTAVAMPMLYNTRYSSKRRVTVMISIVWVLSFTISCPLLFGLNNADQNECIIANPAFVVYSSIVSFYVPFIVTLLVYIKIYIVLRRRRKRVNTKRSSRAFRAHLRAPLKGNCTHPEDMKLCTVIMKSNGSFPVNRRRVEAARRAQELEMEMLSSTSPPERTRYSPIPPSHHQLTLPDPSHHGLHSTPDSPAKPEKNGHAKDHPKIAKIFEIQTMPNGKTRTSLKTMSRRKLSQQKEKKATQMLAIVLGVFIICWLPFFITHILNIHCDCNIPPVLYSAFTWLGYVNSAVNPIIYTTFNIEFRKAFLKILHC
Sequence of 5-hydroxytryptamine receptor 2A (Homo sapiens) (P28223 whole entry, looked up): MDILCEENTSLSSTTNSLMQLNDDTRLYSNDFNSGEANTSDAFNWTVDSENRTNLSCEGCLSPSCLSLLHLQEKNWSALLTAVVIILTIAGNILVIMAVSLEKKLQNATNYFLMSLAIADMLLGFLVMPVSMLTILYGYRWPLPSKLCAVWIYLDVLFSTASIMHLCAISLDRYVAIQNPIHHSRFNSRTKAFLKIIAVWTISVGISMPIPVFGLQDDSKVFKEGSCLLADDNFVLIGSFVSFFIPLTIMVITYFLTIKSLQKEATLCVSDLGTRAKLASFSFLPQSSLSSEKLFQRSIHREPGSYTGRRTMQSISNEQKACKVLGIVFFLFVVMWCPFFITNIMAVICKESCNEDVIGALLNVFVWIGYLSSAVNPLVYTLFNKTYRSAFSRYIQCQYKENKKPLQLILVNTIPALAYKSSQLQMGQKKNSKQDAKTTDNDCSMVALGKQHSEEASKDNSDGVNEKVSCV

Cc1cc(C)nc(NS(=O)(=O)c2ccc(N)cc2)n1
not listed: [16] | [17] | [18] | [19] | [20]
inactive: all other assays above

CC1CCC2CC1C2(C)C (configuration not stated)
not listed: [6] | [9] | [13] | [20]
inactive: all other assays above

N#Cc1ccccc1
not listed: [13] | [15]
inactive: all other assays above

Fc1ccc(Br)cc1
inactive: all assays above

CCCCCCCCCCCC[N+](C)(C)C
active: [1] 48.4 µM and 30.6 µM and 48.6 µM | [20] 374 nM and 421 nM and 334 nM | [19] 27.5 µM and 245 nM
not listed: [10] | [11]
inactive: all other assays above

OC[C@H]1O[C@@H](Oc2ccc(O)cc2)[C@H](O)[C@@H](O)[C@@H]1O
inactive: all assays above

Nc1ccc2c(O)cc(S(=O)(=O)O)cc2c1
active: [9] 12.9 µM and 16.2 µM
not listed: [6] | [7] | [12] | [13]
inactive: all other assays above

Oc1ccc(O)cc1
active: [2] 60.8 µM and 61.1 µM and 21.1 µM
not listed: [6] | [8] | [10]
inactive: all other assays above

CCCCCCC=O
not listed: [6] | [13]
inactive: all other assays above

COC(=O)CCCCC(=O)OC
not listed: [8] | [9] | [13]
inactive: all other assays above

Nc1ccc(S(=O)(=O)c2ccc(N)cc2)cc1
inactive and 27.3 µM (active): [2]
not listed: [7] | [8]
inactive: all other assays above

CC1=CC[C@H]2C[C@@H]1C2(C)C
not listed: [6] | [9]
inactive: all other assays above

O=c1oc(=O)c2cc3c(=O)oc(=O)c3cc12
not listed: [6] | [9] | [13] | [17]
inactive: all other assays above

COc1c(Cl)c(Cl)c(Cl)c(Cl)c1Cl
not listed: [6] | [9]
inactive: all other assays above

O=C(O)CCC(=O)O
42.1 µM (active) and inactive: [16]
not listed: [6] | [9] | [10]
inactive: all other assays above
